In ChEMBL document CHEMBL3988442, “University of Dundee, Small-Polar-MMV Screening Library” (2021) one finds Percent Effect data, which are given here for 17 molecules.

Assay [1] deals with T1, Aspartate--tRNA(Asp/Asn) ligase (Mycobacterium tuberculosis (strain ATCC 25618 / H37Rv)) (UniProt P9WFW3).
T1 sequence (whole entry): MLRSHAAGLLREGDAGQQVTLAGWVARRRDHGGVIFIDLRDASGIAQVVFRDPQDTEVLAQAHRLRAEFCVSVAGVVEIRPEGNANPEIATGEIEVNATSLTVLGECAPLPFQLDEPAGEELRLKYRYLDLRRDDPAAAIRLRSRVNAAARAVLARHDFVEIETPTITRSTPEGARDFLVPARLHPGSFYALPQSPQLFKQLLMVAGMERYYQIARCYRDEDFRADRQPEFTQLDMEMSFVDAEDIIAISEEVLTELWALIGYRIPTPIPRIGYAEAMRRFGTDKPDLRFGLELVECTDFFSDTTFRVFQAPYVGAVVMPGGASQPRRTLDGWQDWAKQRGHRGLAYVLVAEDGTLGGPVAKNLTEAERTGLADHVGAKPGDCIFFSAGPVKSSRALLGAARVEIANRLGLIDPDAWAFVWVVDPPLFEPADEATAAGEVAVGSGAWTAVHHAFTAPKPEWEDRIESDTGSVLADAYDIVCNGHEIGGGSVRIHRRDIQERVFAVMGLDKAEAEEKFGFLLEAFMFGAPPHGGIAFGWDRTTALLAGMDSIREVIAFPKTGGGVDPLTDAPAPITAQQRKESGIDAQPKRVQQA
Kind of assay: Assay for Asp RNA synthetase-1 from Mycobacterium tuberculosis. The class given is functional. The conditions noted are these: 30 µM. Details: scale not given: direction of the effect not stated beside the values.

Assay [2] deals with Shiga toxin 2 (Escherichia coli O157:H7) (UniProt P09385+P09386). In words: E. coli 0.157:H7 Shiga Toxin SOP - stx2 screening assay. The conditions noted are these: 30 µM. Details: scale not given: direction of the effect not stated beside the values. The class given is functional.

Turning to `O=C(C1CCC1)N1CCN(c2snc3ccccc23)CC1`, the Percent Effect in assay [1] stood at 2.29%; in assay [2] it was 10.4%.
For `O=S1(=O)COCCN1Cc1cccc(Cl)c1` the same measures were -0.479% and 10.7%.
For the molecule `O=C(C1CCOCC1)N1CCc2ncnc(-c3ccc(F)cc3)c2CC1`, the Percent Effect in assay [1] is -1.43%; in assay [2], -14%.
For `O=C(CN1CCC(c2ccnn2CCO)CC1)NCc1cccs1`, in that order: -1.91% and -10%.
In the case of `Cc1nnc(N2CC[C@H]3C[C@@H](C(=O)NC4CCCC4)O[C@H]3C2)s1`, the Percent Effect was 0.29% in assay [1] and -4.68% in assay [2].
For `O=C(c1cccc(Cn2ccnc2)c1)N1CCCC(n2ccnc2)C1` (centres undefined), in that order: -0.874% and -7.22%.
For `Cn1ccnc1COc1ccc(CN2CCN(CCO)CC2)cc1` the same measures were -5.49% and -50.7%.
For `O=C(c1cccc(Cl)c1)N1CCCn2c(CN3CCCCC3)nnc2C1`, in that order: -2.93% and -13.3%.
With `Cc1ccc(C(=O)NS(=O)(=O)c2ccccc2C)c(=O)[nH]1`, the Percent Effect was -0.991% in assay [1] and 10.2% in assay [2].
For `COc1ccc(NC(=O)C2CCOC2)c(N2CCN(C(C)=O)CC2)n1` (centres undefined) the same measures were 1.42% and -6.14%.
For `Cc1nc(C2CCCN(C(=O)c3ccc(OCC4CC4)cc3)C2)no1` (centres undefined), in that order: -8.26% and -5.46%.
For `Cc1nc(N2CCOCC2)nc2c1CCN(C(=O)NC1CCCC1)CC2` the same measures were 2.29% and -52.5%.
For `CC(C)c1ccc(OCCC(=O)N2CCC(CC(N)=O)CC2)cc1`, the Percent Effect in assay [1] was -0.478%; in assay [2], 29.9%.
For `Cn1cc(C2CC(=O)NC23CCN(CC2CC2)CC3)cn1` (centres undefined), in that order: -4.05% and -21.4%.
For `CCc1cc(NCc2ccccc2CN2CCCC2)n2ncnc2n1`, in that order: 7.58% and -25.4%.
For `CN(C)CCN1CCO[C@@H]2CN(C(=O)c3cccs3)CC[C@@H]2C1`, in that order: 0.229% and 4.93%.
On to `CCn1cnnc1CNC(=O)N1CCCN(C(C)=O)CC1`, for which the Percent Effect in assay [1] is -0.98%; in assay [2], 25.6%.
